# Measured values reported in the supplement of paper PMC11006884.
# Of roughly 6,500 targets only a part is listed; those with a hit were picked by preference. About 2% of all pairs of compound and target were hits. Unmarked numbers belong to inactive results.
# Compound: COC(=O)C#Cc1ccccc1 [methyl 3-phenylpropiolate]
# Test: log2 ratio of iodoacetamide-alkyne labeling of the cysteine site, DMSO over compound (competition); higher = stronger covalent engagement of the cysteine by the compound, active = 1 or more
# Conditions: 500 µM; treatment time 1 h; system: HEK293T cell lysate
# Method in brief: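 For each cysteine, the log2 competition ratio is mean control-channel reporter intensity over mean compound-channel reporter intensity. HEK293T lysate (2 mg/mL) was exposed to vehicle or electrophile (500 µM, 1 h, ambient temperature), labelled with iodoacetamide alkyne (1 h), clicked to sCIP-TMT reagents, digested overnight with trypsin at 37 °C, streptavidin-enriched and analysed by Orbitrap Eclipse LC-MS/MS with FAIMS and FragPipe. Cysteines quantified in only one of three replicates, each with duplicate channels, were excluded.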
# Sequence of UniProt P13995 (P13995 whole entry, looked up): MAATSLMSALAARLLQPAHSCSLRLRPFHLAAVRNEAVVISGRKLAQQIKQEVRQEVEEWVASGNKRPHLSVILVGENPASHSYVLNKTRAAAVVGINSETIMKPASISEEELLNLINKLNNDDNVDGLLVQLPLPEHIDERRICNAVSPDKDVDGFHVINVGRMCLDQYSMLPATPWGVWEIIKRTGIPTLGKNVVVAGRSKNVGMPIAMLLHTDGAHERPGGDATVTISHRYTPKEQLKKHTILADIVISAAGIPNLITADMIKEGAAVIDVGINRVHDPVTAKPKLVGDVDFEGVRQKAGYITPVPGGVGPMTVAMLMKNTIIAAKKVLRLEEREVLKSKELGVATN
# Sequence of UniProt P42765 (P42765 whole entry, looked up): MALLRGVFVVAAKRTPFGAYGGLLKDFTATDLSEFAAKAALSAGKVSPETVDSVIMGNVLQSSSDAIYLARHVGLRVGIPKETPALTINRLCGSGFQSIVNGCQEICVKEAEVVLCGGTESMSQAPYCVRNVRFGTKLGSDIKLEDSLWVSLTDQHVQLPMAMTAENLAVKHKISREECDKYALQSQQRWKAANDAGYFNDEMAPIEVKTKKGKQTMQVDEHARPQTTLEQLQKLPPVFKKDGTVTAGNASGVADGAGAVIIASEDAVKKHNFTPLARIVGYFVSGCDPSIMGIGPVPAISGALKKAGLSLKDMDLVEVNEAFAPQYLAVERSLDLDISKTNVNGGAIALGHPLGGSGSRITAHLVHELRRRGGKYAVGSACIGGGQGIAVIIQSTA
# Sequence of UniProt P48643 (P48643 whole entry, looked up): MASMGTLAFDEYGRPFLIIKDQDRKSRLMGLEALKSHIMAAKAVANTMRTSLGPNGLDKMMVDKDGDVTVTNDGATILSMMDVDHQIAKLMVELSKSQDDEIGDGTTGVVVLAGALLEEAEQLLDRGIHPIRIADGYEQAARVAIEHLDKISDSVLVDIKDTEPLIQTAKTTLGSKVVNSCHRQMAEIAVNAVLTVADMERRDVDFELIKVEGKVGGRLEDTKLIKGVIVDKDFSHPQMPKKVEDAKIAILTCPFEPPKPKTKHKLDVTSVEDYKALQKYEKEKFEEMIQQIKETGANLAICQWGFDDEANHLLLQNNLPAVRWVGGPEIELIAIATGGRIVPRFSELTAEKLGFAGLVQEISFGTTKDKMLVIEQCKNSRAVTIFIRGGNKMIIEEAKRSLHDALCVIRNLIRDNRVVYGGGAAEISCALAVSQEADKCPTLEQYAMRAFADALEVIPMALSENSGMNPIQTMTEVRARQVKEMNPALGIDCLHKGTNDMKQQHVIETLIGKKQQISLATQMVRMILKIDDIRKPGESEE
# Sequence of UniProt P50991 (P50991 whole entry, looked up): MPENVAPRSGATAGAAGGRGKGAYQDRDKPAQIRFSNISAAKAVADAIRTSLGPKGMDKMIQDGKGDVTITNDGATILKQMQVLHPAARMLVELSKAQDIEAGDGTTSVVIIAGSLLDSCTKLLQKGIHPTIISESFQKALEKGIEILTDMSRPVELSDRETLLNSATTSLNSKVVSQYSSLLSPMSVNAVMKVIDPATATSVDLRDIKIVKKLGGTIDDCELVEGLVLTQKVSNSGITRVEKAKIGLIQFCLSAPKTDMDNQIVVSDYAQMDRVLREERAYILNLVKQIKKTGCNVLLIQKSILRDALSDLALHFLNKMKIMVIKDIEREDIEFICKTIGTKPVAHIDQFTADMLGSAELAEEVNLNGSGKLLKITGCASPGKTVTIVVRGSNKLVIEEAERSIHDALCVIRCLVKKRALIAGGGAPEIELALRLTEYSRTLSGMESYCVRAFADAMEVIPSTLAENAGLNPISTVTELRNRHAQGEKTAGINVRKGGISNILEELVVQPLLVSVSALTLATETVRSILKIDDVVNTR
# Sequence of UniProt P35611 (P35611 whole entry, looked up): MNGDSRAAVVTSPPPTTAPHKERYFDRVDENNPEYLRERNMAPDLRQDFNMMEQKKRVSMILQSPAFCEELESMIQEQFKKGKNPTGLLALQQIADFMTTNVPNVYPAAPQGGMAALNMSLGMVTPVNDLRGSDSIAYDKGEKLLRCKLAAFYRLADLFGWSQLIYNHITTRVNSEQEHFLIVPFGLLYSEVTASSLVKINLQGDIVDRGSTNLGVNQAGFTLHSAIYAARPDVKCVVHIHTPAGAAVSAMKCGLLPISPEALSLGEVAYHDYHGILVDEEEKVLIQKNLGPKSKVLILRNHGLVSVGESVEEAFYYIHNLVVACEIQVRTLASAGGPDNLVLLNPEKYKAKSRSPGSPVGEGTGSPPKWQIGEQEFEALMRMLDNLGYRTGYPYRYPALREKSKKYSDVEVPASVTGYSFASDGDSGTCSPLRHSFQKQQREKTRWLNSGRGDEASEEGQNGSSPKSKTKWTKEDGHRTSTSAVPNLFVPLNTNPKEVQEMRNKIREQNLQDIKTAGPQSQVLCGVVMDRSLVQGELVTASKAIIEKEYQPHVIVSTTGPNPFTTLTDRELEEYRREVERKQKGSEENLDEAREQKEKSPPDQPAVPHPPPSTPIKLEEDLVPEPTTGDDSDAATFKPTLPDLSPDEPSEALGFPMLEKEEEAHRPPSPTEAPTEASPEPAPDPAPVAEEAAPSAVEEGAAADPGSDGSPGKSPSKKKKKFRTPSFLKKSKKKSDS
# Sequence of UniProt P52597 (P52597 whole entry, looked up): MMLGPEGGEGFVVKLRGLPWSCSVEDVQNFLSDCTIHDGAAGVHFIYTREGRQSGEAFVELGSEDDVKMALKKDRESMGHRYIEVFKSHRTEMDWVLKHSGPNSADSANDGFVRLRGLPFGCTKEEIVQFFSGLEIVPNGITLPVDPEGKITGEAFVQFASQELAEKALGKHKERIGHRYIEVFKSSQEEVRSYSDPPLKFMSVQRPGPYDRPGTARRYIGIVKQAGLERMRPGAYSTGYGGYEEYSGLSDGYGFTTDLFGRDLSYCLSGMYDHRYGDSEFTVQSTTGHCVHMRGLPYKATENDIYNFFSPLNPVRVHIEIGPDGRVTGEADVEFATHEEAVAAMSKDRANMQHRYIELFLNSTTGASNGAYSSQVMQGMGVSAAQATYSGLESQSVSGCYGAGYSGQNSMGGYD
# Sequence of UniProt P40926 (P40926 whole entry, looked up): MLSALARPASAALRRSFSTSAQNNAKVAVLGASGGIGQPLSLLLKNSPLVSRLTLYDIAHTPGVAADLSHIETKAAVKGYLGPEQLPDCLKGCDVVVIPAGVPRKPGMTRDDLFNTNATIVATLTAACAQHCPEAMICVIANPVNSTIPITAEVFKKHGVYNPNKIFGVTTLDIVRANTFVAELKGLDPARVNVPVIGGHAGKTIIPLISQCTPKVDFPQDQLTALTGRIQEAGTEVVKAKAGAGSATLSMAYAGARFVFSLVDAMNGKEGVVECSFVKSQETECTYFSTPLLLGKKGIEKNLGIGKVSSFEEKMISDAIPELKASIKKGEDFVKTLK
# Sequence of UniProt P05141 (P05141 whole entry, looked up): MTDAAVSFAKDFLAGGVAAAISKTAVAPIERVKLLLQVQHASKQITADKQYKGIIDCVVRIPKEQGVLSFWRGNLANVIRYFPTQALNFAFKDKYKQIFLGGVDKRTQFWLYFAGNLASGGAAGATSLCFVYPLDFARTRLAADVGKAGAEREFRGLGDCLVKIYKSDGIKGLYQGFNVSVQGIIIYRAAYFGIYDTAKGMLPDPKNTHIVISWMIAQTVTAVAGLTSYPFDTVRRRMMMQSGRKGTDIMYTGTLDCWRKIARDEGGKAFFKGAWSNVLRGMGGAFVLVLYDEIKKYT
# Sequence of UniProt P00492 (P00492 whole entry, looked up): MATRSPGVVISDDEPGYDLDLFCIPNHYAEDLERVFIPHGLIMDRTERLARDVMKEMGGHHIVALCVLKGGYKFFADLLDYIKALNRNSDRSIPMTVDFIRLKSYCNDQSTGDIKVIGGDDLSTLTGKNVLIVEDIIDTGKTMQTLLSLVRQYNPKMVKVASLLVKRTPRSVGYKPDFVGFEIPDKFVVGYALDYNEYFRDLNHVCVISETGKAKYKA
# Sequence of UniProt O95983 (O95983 whole entry, looked up): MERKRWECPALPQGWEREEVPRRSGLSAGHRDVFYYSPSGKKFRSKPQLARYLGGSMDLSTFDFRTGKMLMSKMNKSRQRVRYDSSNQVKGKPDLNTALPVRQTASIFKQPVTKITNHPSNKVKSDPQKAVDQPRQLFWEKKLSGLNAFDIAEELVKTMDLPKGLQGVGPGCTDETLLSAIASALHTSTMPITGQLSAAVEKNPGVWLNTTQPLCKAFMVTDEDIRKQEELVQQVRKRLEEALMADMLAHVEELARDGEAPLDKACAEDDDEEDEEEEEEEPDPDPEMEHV
# Sequence of UniProt P23508 (P23508 whole entry): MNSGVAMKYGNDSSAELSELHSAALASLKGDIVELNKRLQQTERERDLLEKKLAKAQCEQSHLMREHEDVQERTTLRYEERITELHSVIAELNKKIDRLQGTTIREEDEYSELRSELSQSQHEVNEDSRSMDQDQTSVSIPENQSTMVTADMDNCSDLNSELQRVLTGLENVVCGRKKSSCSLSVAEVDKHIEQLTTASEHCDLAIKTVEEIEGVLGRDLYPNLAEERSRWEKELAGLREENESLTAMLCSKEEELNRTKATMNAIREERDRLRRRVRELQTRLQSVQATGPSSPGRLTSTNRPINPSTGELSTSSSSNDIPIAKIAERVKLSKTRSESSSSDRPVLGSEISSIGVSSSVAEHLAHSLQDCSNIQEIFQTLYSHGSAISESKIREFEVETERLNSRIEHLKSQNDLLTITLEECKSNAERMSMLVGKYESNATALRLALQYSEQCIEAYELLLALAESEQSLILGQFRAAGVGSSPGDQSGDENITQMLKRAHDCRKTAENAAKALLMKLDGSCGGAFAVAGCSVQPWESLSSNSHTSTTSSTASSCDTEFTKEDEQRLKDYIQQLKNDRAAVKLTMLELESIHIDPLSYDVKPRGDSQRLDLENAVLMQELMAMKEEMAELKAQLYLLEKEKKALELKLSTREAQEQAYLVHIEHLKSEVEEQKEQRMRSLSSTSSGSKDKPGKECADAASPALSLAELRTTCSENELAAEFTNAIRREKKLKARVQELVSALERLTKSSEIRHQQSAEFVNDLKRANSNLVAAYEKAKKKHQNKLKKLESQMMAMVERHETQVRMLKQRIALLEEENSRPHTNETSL
row,Target,log2 ratio of iodoacetamide-alkyne labeling
1,IDH3G C81 (UniProt P51553),0.412
2,FLNA C1453 (UniProt P21333),0.357
3,MTHFD2 C145 (UniProt P13995),0.057
4,SRI C194 (UniProt P30626),-0.125
5,FASN C1548 (UniProt P49327),-0.00359
6,SLC25A5 C160 (UniProt P05141),0.177
7,UniProt P42677_C77,1.73 (active)
8,GSR C102 (UniProt P00390),0.154
9,CCT5 C377 (UniProt P48643),0.18
10,MPI C289 (UniProt P34949),-0.0268
11,MDH2 C128 (UniProt P40926),-0.335
12,NT5C2 C181 (UniProt P49902),0.0722
13,ACAA2 C116 (UniProt P42765),1.22 (active)
14,HNRNPF C290 (UniProt P52597),0.0362
15,MBD3 C172 (UniProt O95983),0.114
16,SCP2 C94 (UniProt P22307),0.136
17,ETFB C42 (UniProt P38117),0.207
18,PGLS C32 (UniProt O95336),0.724
19,MCC C714 (UniProt P23508),0.565

row,Target,log2 ratio of iodoacetamide-alkyne labeling
1,RANBP2 C581 (UniProt P49792),0.41
2,PCNA C62 (UniProt P12004),0.0598
3,PAICS C81 (UniProt P22234),0.248
4,FLNA C478 (UniProt P21333),0.00171
5,LATS1 C885 (UniProt O95835),0.423
6,G6PD C385 (UniProt P11413),0.327
7,PLCG1 C976 (UniProt P19174),1.9 (active)
8,UniProt P26367_C94,0.097
9,HCFC1 C1872 (UniProt P51610),1.32 (active)
10,CCT4 C252 (UniProt P50991),-0.0169
11,HPRT1 C206 (UniProt P00492),0.0837
12,RPS17 C35 (UniProt P08708),-0.00485
13,CAPZA2 C111 (UniProt P47755),0.0355
14,ADD1 C253 (UniProt P35611),0.101
15,ATP1A1 C428 (UniProt P05023),0.234
16,CA2 C205 (UniProt P00918),-0.11
17,ACSL3 C652 (UniProt O95573),-0.112
18,SEC24B C562 (UniProt O95487),0.735
